Reference: PubChem BioAssay (NCI)
The panel holds about 79,000 compounds, 15% with a hit somewhere; the sample as a whole holds those more often. Cut-off read from the data, not from the text of the source: active = growth inhibition above about 70%; inactive = the rest.

How the values were obtained:
[1] = NCI Yeast Anticancer Drug Screen. Data for the rad50 strain (AID 155);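 note: 0% = growth of vehicle-only cultures of the same strain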; settings: S. cerevisiae rad50 strain growth inhibition; at 50.0 µM; active compounds read high
Summary of the method: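 DNA repair mutant yeast, compound exposure, growth read-out; inhibition is taken relative to vehicle.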

[2] = NCI Yeast Anticancer Drug Screen. Data for the mec2-1 strain (AID 157); settings: S. cerevisiae mec2-1 strain, at 50.0 µM, active compounds read high
Summary of the method: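 Yeast mec2-1 mutant treated with compound. Readout: growth inhibition vs vehicle controls.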

[3] = NCI Yeast Anticancer Drug Screen. Data for the sgs1 mgt1 strain (AID 161);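 note: 0% = growth of cultures given vehicle only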; settings: S. cerevisiae sgs1 mgt1 strain, at 50.0 µM, active compounds read high
Summary of the method: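 Mutant yeast exposed to compound; growth scored against vehicle-only wells.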

[4] = NCI Yeast Anticancer Drug Screen. Data for the cln2 rad14 strain (AID 165);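 note: 0% = growth equal to vehicle treated cultures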; settings: S. cerevisiae cln2 rad14 strain, at 50.0 µM, active compounds read high
Summary of the method: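 cln2 rad14 yeast strain; compound exposure; growth inhibition read vs vehicle controls.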

[5] = NCI Yeast Anticancer Drug Screen. Data for the mlh1 rad18 strain (AID 175); settings: S. cerevisiae mlh1 rad18 strain growth inhibition; at 50.0 µM; active compounds read high
Summary of the method: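 Yeast w/ defined DNA-repair lesions; compound exposure; growth vs vehicle controls → % inhibition.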

[6] = NCI Yeast Anticancer Drug Screen. Data for the bub3 strain (AID 167); settings: S. cerevisiae bub3 mutant strain, at 50.0 µM, active compounds read high
Summary of the method: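 In this screen, a yeast mutant lacking normal mitotic checkpoint function is challenged with compound. Relative growth versus vehicle gives the inhibition value.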

Measured: growth inhibition

CC(C)(O)/C1=C/C=C/CCCCCCCCCC1
inactive: [1] 13.8% | [2] 14.9% | [3] 50.1% | [4] 5.75% | [5] 16.9%

CCC(=O)C(C)C(=O)CCC(=O)Nc1cc(Cl)ccc1Cl (stereo unspecified)
inactive: [1] 21.4% | [2] 18.5% | [3] 18.6% | [4] 20.2% | [5] 19.6%

CC(C)(N)CNCC(C)(C)N
inactive: [1] 6.9% | [2] -3.65% | [3] -0.2% | [4] -5.8% | [5] -2.1%

CC1CNC(=O)NC1=O.O.O.[NH2-].[NH2-].[Pt+4] (stereo unspecified)
inactive: [1] 7.55% | [2] 11.2% | [3] -0.75% | [4] -51% | [5] -5.85%

COc1ccc2c(c1)C1(C)CCCC(C)(CO)C1CC2 (stereo unspecified)
inactive: [1] 37% | [2] -0.3% | [3] 20.2% | [4] 3.95% | [5] -10.8%

S=c1c2ccccc2c(=S)n2n1CC=CC2
inactive: [1] 7.6% | [2] 6.95% | [3] 2.3% | [4] 0% | [5] 15.7%

Cc1ccc(-c2cnc3c(n2)c(=O)[nH]c(=O)n3C)cc1
inactive: [1] 29.5% | [2] 19.1% | [3] 20.5% | [4] 13.8% | [5] 35.6%

Cc1ccc(S(=O)(=O)NCNS(=O)(=O)c2ccc(C)cc2)cc1
inactive: [1] -37.5% | [2] -7% | [3] 2.05% | [4] 14% | [5] -35.6%

Cc1csc2c1-n1cccc1C2=O
inactive: [1] 5.5% | [2] 1% | [3] -17.8% | [4] 12.2% | [5] 24.3%

CCCCCC1CC[N-]CC1.CCCCCC1CC[N-]CC1.N#C[S-].N#C[S-].[Cu]
inactive: [1] 33.4% | [2] 12.7% | [3] 5% | [4] -33.1% | [5] 24.1%

CCOCCOCCOC(=O)CC(C)=O
inactive: [1] 3.45% | [2] 24.9% | [3] 5.5% | [4] -22.3% | [5] -11.5%

CC(C)N(CC(c1ccccc1)C(C)(O)c1ccccc1)C(C)C (stereo unspecified)
inactive: [1] -10.1% | [2] 15.7% | [3] -7.55% | [4] 4.2% | [5] -21.1%

Cc1cc(N(CCC#N)CCC#N)ccc1/C=C1N=C(/C=C\c2ccccc2)OC\1=O
inactive: [1] 5.5% | [2] -8.5% | [3] 5.5% | [4] 12.2% | [5] 5.3%

Clc1cnnc2nc[nH]c12
inactive: [1] -10.8% | [2] -7.4% | [3] -24.2% | [4] -28.1% | [5] -23.2%

Nc1nc(N)c(NC(=O)CCCO)c(=O)[nH]1
inactive: [1] -3.95% | [2] -2.35% | [3] -13.3% | [4] 6.8% | [5] -53%

O=C1OC([C@H](O)c2cccnc2)c2ccccc21 (stereo partly specified)
inactive: [1] -17.1% | [2] -24.9% | [3] -39.4% | [4] -22.9% | [5] -21.6%

NC(=O)CNc1ccc(CC2CCOC2=O)cc1 (stereo unspecified)
inactive: [1] -7.45% | [2] -18.9% | [3] -5.9% | [4] 0.95% | [5] -5.7%

O=c1[nH]c2cc(Cl)ccc2nc1/C(=N\O)C(O)c1cccc([N+](=O)[O-])c1 (stereo unspecified)
inactive: [1] 6.7% | [2] -9.55% | [3] -7.75% | [4] 11.9% | [6] -5.1% | [5] -13.2%

O=C/C(=C(/Br)I)c1ccccc1
inactive: [1] 5.25% | [2] 2.85% | [3] 24.9% | [4] 8.7% | [5] -27.1%

N=c1c2ccccc2nc2oc3ccccc3n12
inactive: [1] 48.8% | [2] 12% | [3] 7.7% | [4] 13.2% | [5] 6.5%

CCCCNC(N)=O
inactive: [1] -21.1% | [2] -36.1% | [3] -21.9% | [4] -37.9% | [5] -9.25%

Nc1nnc(N)c2nc(-c3ccccc3)c(-c3ccccc3)nc12
inactive: [1] 10.4% | [2] 16.4% | [3] 28.1% | [4] -14.8% | [5] 20.9%

Cc1c(COC(=O)NC(C)C)c(COC(=O)NC(C)C)c2n1CS(=O)(=O)C2
inactive: [1] -16.2% | [2] 6.55% | [3] -3.2% | [4] 7.3% | [5] 6.35%

O=C(O)c1cccc(F)c1C(=O)O
inactive: [1] -4.5% | [2] -3.65% | [3] -1.5% | [4] -20.4% | [5] 7.3%
